Test results from PubChem BioAssay AID1159580 (chemical genetic matrix, 2015).
Several values for one entry are separate records, joined by “and”; a condition that tells them apart may be missing. Identical values can stand only once. Screen size: about 5,500 compounds; about 2,000 (36%) were called active. Roughly 18% stayed inconclusive and do not appear here. Cut-off read from the data, not from the text of the source: active = normalized growth mostly below about 0.91 (no sharp cut-off); inconclusive = no clear call, values can overlap the other calls; inactive = mostly above about 0.92. Some of the results follow.

Assay: chemical genetic growth profiling, strain panel (AID 1159580);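 note: tested at 20 µM; growth read once vehicle control cultures reached saturation at 30 °C; 1 = growth at the plate median or of vehicle wells; lower values mean less growth of the strain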
Details: S. cerevisiae deletion strains, growth OD

Measured: normalized growth

OC[C@@H]1CCCN2CCCC[C@H]12
inactive: locus YAL013W, strain DEP1, stronger effect = lower value 0.983 | locus YAL021C, strain ccr4, stronger effect = lower value 1.05 | locus YAL026C, strain drs2, stronger effect = lower value 1.04 | locus YAL030W, strain snc1, stronger effect = lower value 1.03 | locus YBL061C, strain skt5, stronger effect = lower value 1.03 | locus YBR009C, strain hhf1, stronger effect = lower value 1.01 | locus YBR021W, strain FUR4, stronger effect = lower value 0.998 | locus YBR023C, strain chs3, stronger effect = lower value 1.05 | locus YBR171W, strain sec66, stronger effect = lower value 1.05 | locus YBR229C, strain ROT2, stronger effect = lower value 0.998 | locus YBR231C, strain swc5, stronger effect = lower value 1.03 | locus YBR279W, strain paf1, stronger effect = lower value 1.03 | locus YCL011C, strain gbp2, stronger effect = lower value 1.03 | locus YCL016C, strain dcc1, stronger effect = lower value 1.03 | locus YCL029C, strain bik1, stronger effect = lower value 1.02 | locus YCL061C, strain MRC1, stronger effect = lower value 1.02 | locus YCL069W, strain vba3, stronger effect = lower value 1.04 | locus YCR088W, strain abp1, stronger effect = lower value 1.04 | locus YDL005C, strain med2, stronger effect = lower value 1.03 | locus YDL035C, strain GPR1, stronger effect = lower value 1.01 | locus YDL040C, strain nat1, stronger effect = lower value 1.02 | locus YDL074C, strain BRE1, stronger effect = lower value 1.01 | locus YDL101C, strain DUN1, stronger effect = lower value 1.01 | locus YDL134C, strain PPH21, stronger effect = lower value 0.989 | locus YDL185W, strain tfp1, stronger effect = lower value 1.02 | locus YDL192W, strain arf1, stronger effect = lower value 1.01 | locus YDR001C, strain nth1, stronger effect = lower value 1.02 | locus YDR069C, strain doa4, stronger effect = lower value 1.01 | locus YDR101C, strain arx1, stronger effect = lower value 1.02 | locus YDR137W, strain rgp1, stronger effect = lower value 1.05 | locus YDR159W, strain sac3, stronger effect = lower value 0.961 | locus YDR162C, strain NBP2, stronger effect = lower value 1.01 | locus YDR195W, strain ref2 1.02 | locus YDR297W, strain sur2, stronger effect = lower value 1.01 | locus YDR318W, strain mcm21, stronger effect = lower value 1.01 | locus YDR334W, strain swr1, stronger effect = lower value 1.02 | locus YDR335W, strain msn5, stronger effect = lower value 1.04 | locus YDR388W, stronger effect = lower value 1.01 | locus YDR392W, strain spt3, stronger effect = lower value 0.945 | locus YDR502C, strain sam2, stronger effect = lower value 1.01 | locus YEL003W, strain gim4, stronger effect = lower value 1.04 | locus YEL037C, strain rad23, stronger effect = lower value 1.03 | locus YEL061C, strain CIN8 (second series), stronger effect = lower value 1.02 | locus YEL061C, strain CIN8, stronger effect = lower value 1 | locus YER015W, strain faa2, stronger effect = lower value 1.03 | locus YER016W, strain bim1, stronger effect = lower value 1.02 | locus YER110C, stronger effect = lower value 1.02 | locus YER111C, strain swi4, stronger effect = lower value 1.03 | locus YER155C, strain BEM2 (second series), stronger effect = lower value 1 | locus YER155C, strain BEM2, stronger effect = lower value 0.996 | locus YER167W, strain BCK2, stronger effect = lower value 1 | locus YFR010W, strain ubp6, stronger effect = lower value 1.01 | locus YGL078C, strain dbp3, stronger effect = lower value 1 | locus YGL086W, strain mad1, stronger effect = lower value 1.01 | locus YGL167C, strain pmr1, stronger effect = lower value 1.02 | locus YGL173C, strain kem1, stronger effect = lower value 1.02 | locus YGL227W, strain vid30, stronger effect = lower value 1.03 | locus YGL240W, strain doc1, stronger effect = lower value 1.01 | locus YGL248W, strain PDE1, stronger effect = lower value 0.993 | locus YGL253W, strain hxk2, stronger effect = lower value 1.05 | locus YGR078C, strain PAC10, stronger effect = lower value 1 | locus YGR135W, strain pre9, stronger effect = lower value 0.993 | locus YGR252W, strain gcn5, stronger effect = lower value 0.957 | locus YHR013C, strain ard1, stronger effect = lower value 1.03 | locus YHR027C, strain rpn1, stronger effect = lower value 1.01 | locus YHR030C, strain SLT2, stronger effect = lower value 0.998 and 1.01 | locus YHR079C, strain IRE1 (second series), stronger effect = lower value 1.01 | locus YHR079C, strain IRE1, stronger effect = lower value 1.02 | locus YHR094C, strain hxt1, stronger effect = lower value 1.01 | locus YHR129C, strain ARP1, stronger effect = lower value 1.01 | locus YHR142W, strain chs7, stronger effect = lower value 1.04 | locus YHR200W, strain rpn10, stronger effect = lower value 1.02 | locus YIL066C, strain RNR3, stronger effect = lower value 1.01 | locus YIL073C, strain SPO22, stronger effect = lower value 1.05 | locus YIL125W, strain kgd1, stronger effect = lower value 1.01 | locus YIR030C, strain dcg1, stronger effect = lower value 1.01 | locus YJL092W, strain hpr5, stronger effect = lower value 1.03 | locus YJL095W, strain BCK1 (second series), stronger effect = lower value 1.02 | locus YJL095W, strain BCK1, stronger effect = lower value 1.03 and 1 | locus YJL115W, strain asf1, stronger effect = lower value 1.03 | locus YJL129C, strain trk1, stronger effect = lower value 1.06 | locus YJL134W, strain LCB3, stronger effect = lower value 0.978 | locus YJL154C, strain vps35, stronger effect = lower value 1.02 | locus YJL164C, strain tpk1, stronger effect = lower value 1.02 | locus YJL166W, strain qcr8, stronger effect = lower value 1.02 | locus YJL168C, strain set2, stronger effect = lower value 1 | locus YJL187C, strain SWE1 (second series), stronger effect = lower value 1.02 | locus YJL187C, strain SWE1, stronger effect = lower value 1.04 | locus YJR043C, strain POL32, stronger effect = lower value 0.992
